Experiments:
[1] = target: Leukocyte tyrosine kinase receptor (Homo sapiens) (UniProt P29376); settings: at 1 µM;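 also: each value is the mean inhibition of LTK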
[2] = target: Tyrosine-protein kinase Lyn (Homo sapiens) (UniProt P07948); settings: at 0.1 µM
[3] = target: Tyrosine-protein kinase Lyn (Homo sapiens) (UniProt P07948); settings: at 1 µM
[4] = target: Tyrosine-protein kinase Lyn (Homo sapiens) (UniProt P07948); settings: at 0.1 µM; remark: listed apart in the source
[5] = target: Tyrosine-protein kinase Lyn (Homo sapiens) (UniProt P07948); settings: at 1 µM; remark: listed apart in the source
[6] = target: T1, Tyrosine-protein kinase Mer (Homo sapiens) (UniProt Q12866); settings: at 0.1 µM
T1 sequence (whole entry): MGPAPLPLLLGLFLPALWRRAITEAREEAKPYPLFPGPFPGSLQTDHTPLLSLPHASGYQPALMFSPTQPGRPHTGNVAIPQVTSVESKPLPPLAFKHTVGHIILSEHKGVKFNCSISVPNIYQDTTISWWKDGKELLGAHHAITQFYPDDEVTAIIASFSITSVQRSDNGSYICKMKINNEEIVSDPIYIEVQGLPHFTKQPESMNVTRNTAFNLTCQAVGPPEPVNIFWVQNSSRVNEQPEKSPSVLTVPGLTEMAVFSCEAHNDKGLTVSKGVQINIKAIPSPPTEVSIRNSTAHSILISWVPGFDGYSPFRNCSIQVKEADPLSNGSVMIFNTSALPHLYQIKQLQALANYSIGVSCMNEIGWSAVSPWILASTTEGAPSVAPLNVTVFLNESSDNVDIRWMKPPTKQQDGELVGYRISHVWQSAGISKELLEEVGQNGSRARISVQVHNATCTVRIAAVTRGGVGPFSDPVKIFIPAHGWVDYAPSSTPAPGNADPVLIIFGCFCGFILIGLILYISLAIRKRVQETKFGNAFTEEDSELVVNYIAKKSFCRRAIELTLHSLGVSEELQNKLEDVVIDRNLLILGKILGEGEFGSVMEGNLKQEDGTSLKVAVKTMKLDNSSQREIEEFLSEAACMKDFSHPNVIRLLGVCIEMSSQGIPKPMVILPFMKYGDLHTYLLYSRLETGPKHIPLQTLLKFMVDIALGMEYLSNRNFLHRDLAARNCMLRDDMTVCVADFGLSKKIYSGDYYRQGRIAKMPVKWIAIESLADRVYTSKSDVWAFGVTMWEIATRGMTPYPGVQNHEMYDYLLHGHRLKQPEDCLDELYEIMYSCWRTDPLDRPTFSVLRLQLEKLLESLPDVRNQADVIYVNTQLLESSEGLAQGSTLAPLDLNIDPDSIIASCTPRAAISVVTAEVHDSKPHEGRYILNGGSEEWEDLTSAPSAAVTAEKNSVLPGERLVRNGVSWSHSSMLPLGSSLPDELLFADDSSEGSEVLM

[7] = target: T1, Tyrosine-protein kinase Mer (Homo sapiens); settings: at 1 µM
[8] = target: Hepatocyte growth factor receptor (Homo sapiens) (UniProt P08581); settings: at 0.1 µM
[9] = target: Hepatocyte growth factor receptor (Homo sapiens) (UniProt P08581); settings: at 1 µM
[10] = target: T2, Muscle, skeletal receptor tyrosine-protein kinase (Homo sapiens) (UniProt O15146); settings: at 0.1 µM;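 also: values are mean inhibition of MuSK from the GSK PKIS kinase screening panel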
T2 sequence (whole entry): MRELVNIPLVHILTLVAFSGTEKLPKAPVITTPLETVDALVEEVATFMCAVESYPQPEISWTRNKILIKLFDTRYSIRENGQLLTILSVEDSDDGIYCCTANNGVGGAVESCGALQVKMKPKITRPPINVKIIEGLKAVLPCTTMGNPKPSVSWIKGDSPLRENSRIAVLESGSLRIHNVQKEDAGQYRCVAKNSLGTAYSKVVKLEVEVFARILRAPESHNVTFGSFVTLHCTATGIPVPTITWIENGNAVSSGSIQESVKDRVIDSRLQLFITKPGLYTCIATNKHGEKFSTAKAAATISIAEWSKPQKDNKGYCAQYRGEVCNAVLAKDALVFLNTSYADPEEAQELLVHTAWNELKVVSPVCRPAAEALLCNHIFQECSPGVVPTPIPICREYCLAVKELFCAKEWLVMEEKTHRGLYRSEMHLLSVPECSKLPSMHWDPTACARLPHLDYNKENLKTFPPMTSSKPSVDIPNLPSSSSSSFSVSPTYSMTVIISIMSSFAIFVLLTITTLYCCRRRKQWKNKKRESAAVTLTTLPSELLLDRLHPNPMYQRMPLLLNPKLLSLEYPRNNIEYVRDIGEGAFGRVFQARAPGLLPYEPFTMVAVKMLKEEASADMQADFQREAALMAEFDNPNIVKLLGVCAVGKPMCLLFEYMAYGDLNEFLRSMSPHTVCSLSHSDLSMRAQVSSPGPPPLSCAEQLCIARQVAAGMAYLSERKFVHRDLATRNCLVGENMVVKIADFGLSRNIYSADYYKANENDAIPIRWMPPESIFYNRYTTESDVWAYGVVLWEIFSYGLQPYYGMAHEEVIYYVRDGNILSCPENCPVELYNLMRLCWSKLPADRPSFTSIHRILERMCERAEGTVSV

Tyrosine-protein kinase Lyn (Homo sapiens), sequence (P07948 2-512 limits assumed): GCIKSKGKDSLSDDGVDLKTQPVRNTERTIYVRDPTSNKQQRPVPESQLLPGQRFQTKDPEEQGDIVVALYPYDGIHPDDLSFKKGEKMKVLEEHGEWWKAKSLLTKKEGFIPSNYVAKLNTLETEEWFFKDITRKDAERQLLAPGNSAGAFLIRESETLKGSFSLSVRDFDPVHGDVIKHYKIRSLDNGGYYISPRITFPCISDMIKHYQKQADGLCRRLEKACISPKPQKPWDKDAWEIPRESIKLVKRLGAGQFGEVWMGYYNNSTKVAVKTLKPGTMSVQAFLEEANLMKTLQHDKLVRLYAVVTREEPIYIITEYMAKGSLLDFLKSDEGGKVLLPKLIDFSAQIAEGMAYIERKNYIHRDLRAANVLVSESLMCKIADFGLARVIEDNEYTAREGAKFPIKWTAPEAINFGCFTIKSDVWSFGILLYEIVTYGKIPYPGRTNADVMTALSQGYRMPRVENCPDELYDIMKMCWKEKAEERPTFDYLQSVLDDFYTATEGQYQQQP
Leukocyte tyrosine kinase receptor (Homo sapiens), sequence (P29376 whole entry): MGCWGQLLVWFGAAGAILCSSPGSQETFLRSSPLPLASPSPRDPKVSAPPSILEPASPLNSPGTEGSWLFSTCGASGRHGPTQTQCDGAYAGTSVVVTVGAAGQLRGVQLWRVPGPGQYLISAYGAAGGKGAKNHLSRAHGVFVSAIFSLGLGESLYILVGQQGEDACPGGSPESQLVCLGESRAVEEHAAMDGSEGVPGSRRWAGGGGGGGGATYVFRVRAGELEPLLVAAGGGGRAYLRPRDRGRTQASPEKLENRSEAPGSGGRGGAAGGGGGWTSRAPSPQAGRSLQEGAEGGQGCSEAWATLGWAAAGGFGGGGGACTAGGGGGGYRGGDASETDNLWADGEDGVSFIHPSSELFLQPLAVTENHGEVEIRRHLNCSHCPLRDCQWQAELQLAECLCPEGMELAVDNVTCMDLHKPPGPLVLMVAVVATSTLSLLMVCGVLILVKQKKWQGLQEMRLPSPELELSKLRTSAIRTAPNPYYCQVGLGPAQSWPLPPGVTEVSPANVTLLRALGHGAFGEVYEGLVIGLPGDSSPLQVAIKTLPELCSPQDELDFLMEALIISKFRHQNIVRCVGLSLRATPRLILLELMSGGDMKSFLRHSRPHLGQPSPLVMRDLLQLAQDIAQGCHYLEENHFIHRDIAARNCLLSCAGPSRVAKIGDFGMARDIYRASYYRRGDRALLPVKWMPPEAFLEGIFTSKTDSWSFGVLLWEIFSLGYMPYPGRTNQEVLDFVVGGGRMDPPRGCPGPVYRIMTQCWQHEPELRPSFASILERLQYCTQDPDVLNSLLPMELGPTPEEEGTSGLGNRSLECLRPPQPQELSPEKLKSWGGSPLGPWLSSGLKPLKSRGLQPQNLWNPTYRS
Hepatocyte growth factor receptor (Homo sapiens), sequence (P08581 whole entry): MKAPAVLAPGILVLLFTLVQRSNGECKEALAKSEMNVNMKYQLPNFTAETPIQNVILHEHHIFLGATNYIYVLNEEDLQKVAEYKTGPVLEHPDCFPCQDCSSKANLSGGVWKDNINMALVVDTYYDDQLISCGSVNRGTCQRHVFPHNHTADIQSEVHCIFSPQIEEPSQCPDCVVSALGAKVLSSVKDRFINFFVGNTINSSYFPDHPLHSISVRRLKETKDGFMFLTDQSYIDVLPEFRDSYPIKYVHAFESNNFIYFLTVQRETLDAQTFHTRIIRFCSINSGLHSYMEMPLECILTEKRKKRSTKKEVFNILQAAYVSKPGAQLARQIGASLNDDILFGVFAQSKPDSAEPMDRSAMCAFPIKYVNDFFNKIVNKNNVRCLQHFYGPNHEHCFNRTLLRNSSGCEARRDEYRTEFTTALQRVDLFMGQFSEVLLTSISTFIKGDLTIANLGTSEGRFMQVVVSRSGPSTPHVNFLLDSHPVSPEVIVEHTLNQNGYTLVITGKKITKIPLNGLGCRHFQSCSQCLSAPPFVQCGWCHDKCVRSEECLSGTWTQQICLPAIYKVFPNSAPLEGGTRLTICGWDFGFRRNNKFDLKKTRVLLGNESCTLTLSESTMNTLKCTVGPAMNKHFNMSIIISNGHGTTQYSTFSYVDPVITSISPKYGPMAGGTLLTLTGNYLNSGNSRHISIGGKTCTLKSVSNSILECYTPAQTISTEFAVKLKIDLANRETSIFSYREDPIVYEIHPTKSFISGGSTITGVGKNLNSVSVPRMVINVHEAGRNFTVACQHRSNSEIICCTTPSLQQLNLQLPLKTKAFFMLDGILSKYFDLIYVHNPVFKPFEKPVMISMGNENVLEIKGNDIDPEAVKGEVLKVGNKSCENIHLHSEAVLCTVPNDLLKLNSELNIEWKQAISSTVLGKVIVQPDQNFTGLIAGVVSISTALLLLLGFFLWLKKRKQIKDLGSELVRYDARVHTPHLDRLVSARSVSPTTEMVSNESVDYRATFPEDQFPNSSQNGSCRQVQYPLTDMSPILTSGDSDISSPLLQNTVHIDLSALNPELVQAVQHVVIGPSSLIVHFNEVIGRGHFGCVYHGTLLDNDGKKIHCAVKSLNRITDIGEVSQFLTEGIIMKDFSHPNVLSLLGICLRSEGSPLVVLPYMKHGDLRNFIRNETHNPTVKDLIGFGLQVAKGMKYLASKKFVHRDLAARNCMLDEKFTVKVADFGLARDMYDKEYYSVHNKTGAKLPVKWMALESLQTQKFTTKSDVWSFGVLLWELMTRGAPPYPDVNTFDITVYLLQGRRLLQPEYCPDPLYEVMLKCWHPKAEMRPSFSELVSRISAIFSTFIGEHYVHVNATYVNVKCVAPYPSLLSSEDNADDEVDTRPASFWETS

SMILES	inhibition [1] [%]	inhibition [2] [%]	inhibition [3] [%]	inhibition [4] [%]	inhibition [5] [%]	inhibition [6] [%]	inhibition [7] [%]	inhibition [8] [%]	inhibition [9] [%]	inhibition [10] [%]
CCc1cccc(NC(=O)Nc2ccc(Oc3ccc4nc(NC(=O)OC)[nH]c4c3)cc2)c1	0.04	10	20.8	7.66	15.2	2.96	3.11	15.7	27.4	16.2
O=C1NC(=O)C(N2CCc3ccccc32)=C1c1ccc(Cl)cc1	1.64	6.82	6.94	5.14	4.26	4.06	6.47	-1.68	7.33	2.09
COc1ccc(-c2coc3ncnc(N)c23)cc1	2.3	5.38	5.54	3.09	7.61	2.63	2.9	10	6.47	4.06
COc1ccccc1Nc1ncc(-c2ccccc2)o1	4.49	5.91	8.44	3.58	5.77	0.01	1.66	10.1	1.27	4.33
N#Cc1c(NC(=O)c2cccc3ccccc23)sc2c1CCCC2	2.53	4.91	5.68	2.96	3.7	0.86	1.53	3.61	7.33	3.62
CCn1c(-c2nonc2N)nc2cnc(Oc3cccc(NC(=O)c4ccc(OCCN5CCOCC5)cc4)c3)cc21	1.51	5.8	4.87	3.05	2.62	1.1	2.56	3.9	7.84	2.09
CNC(=O)c1cncc(/C=C/c2c(Cl)cccc2Cl)c1	5.04	11.1	48.7	7.62	43.5	2.3	2.24	2.67	1.88	3.75
Nc1nc(-c2ccccn2)c(-c2ccc3ncccc3n2)s1	2.34	4.59	4.44	2.14	3.06	0.73	4.5	2.46	9.52	3.99
COc1ccc(-c2ccncc2)cc1C(N)=O	5.79	4.67	4.69	2.01	4.65	2.57	5.63	3.93	5.8	2.42
NC(=O)c1cccc(Nc2nccc(Nc3cccc4[nH]ncc34)n2)c1	39	58.5	91.3	52.3	88.9	-0.28	8.27	-1.63	4.73	1.07
CCCN1CCC(Oc2cc(Nc3nc(Nc4cccc(F)c4C(N)=O)c4cc[nH]c4n3)c(OC)cc2Cl)CC1	68.8	0	2.61	-0.77	1.89	0.64	2.77	-1.41	-2.15	3.31
CS(=O)(=O)CCNCc1ccc(-c2ccc3ncnc(Nc4ccc(OCc5ccccc5)c(Cl)c4)c3c2)o1	4.23	1.21	6.25	1.19	5.08	4.37	30.6	5.04	7.4	3.89
COc1cc(C=NNc2ncnc3c2cnn3-c2ccccc2)ccc1O	6.55	17.1	65.9	13.3	62.8	6.78	34.5	21.5	88.6	7.87
O=C1NC(=O)C(c2ccc(Cl)cc2)=C1Nc1ccc(Cl)c(C(=O)O)c1	-0.2	0.02	-0.5	-2.02	-0.81	1.27	0.08	-1.14	-0.38	-1.83
COc1ccc(COc2ccc(Cc3cnc(N)nc3N)cc2OC)cc1	-0.41	0.58	0.33	0.18	2.08	2.31	3.48	2.14	5.98	4.72
Cc1nn(C)c2cc(N(C)c3ccnc(Nc4cccc(S(N)(=O)=O)c4)n3)ccc12	29	13.6	51.3	9.71	46.8	2.42	18.8	7.18	37.1	2.31
Cc1ccc(NC(=O)c2ccnc(N3CCCC3)c2)cc1-c1ccc(C(=O)NCC2CC2)cc1	2.5	3.64	8.64	1.83	5.14	1.62	3.81	9.41	7.36	4.38

SMILES	inhibition [1] [%]	inhibition [2] [%]	inhibition [3] [%]	inhibition [4] [%]	inhibition [5] [%]	inhibition [6] [%]	inhibition [7] [%]	inhibition [8] [%]	inhibition [9] [%]	inhibition [10] [%]
O=C(Nc1n[nH]c2nc(-c3ccco3)c(Br)cc12)C1CC1	0.72	4.37	4.24	2.54	3.6	1.42	4.5	1.38	6.65	2.24
Cc1nnc(-c2ccc(C)c(-c3ccc(C(=O)Nc4cccc(C#N)c4)cc3)c2)o1	1.76	3.98	6.36	2.18	5.78	0.8	2.51	3.66	-0.54	2.58
CC(=O)Nc1cccc(C#Cc2cncnc2Nc2ccc(OCc3cccc(F)c3)c(Cl)c2)n1	1.48	0.69	4.88	0.67	3.79	-0.16	0.67	-2.7	2.91	2.44
CCn1c(-c2nonc2N)nc2c(N3CCCC3)nccc21	-0.6	1.31	-0.07	1.13	0.52	0.24	1.56	-3.32	-1.91	1.25
COc1cc(C)c(NC(=O)CN(C)C)cc1Nc1nc(Nc2cccc(F)c2C(N)=O)c2cc[nH]c2n1	95.6	3.5	1.33	2.46	-0.14	2.47	7.53	3.32	-1.66	5.47
CC1=C(C(=O)Nc2ccc3[nH]ncc3c2)C(c2ccc(F)cc2)NC(=O)N1 (stereo not given)	1.52	2.06	2.69	0.99	1.73	1.43	0.93	3	14.9	1.49
COc1ccc2cc(-c3c(-c4ccncc4)nc(-c4ccc([S+](C)[O-])cc4)n3C)ccc2c1 (stereo not given)	2.37	2.95	9.35	1.98	6.67	0.48	6.32	4.07	-0.71	1.76
COc1cc2ncn(-c3cc(O[C@H](C)c4ccccc4Cl)c(C(N)=O)s3)c2cc1OC	11.3	6.61	27.9	5.21	23.9	5.63	22.6	4.85	17	29.3
CCn1c(-c2nonc2N)nc2c(C#CC(C)(C)O)nc(CN3CCCC3)cc21	-0.04	-1.54	0.2	-1.39	0.5	-0.28	0.18	5.85	5.28	0.58
CC1=C(C(=O)Nc2ccc3[nH]ncc3c2)C(c2ccc3ccccc3c2)CC(=O)N1 (stereo not given)	3.95	6.74	30.8	4.2	26.2	0.87	2.79	8.81	40.3	2.08
CN(C)c1cc2c(Nc3ccc4nc(Cc5ccccc5)[nH]c4c3)ncnc2cn1	3.97	9.84	32.1	7.8	28.7	1.94	8.97	0.15	5.85	2.63
COC(=O)Nc1nc2cc(Oc3ccc(NC(=O)Nc4cccc(C(=O)O)c4)cc3)ccc2[nH]1	-0.52	0.39	5.81	0.48	2.9	0.61	2.01	-0.09	11.4	-0.16
CCCN1CCC=C(c2ccc(Nc3nc(Nc4ccccc4C(N)=O)c4cc[nH]c4n3)c(C)c2)C1	93.9	2.75	6.69	-0.18	2.97	1.4	10.5	6.76	13.1	4.95
Cc1cc(O)cc(C)c1/C=C/c1cncc(-c2nn[nH]n2)c1	27.8	21.9	78.4	17	73.9	2.28	5.61	3.29	8.95	2.58
c1cnn2ncc(-c3ccnc(Nc4ccc5c(c4)OCCO5)n3)c2c1	21.9	7.12	12.7	4.02	11	4.03	19.6	3.78	16.8	5.35
Nc1nc(-c2ccc3c(c2)C(=Cc2cc(Br)c(O)c(Br)c2)C(=O)N3)cs1	17.4	0.87	6.57	0.59	4.62	-0.02	3.29	1.02	4.73	0.81

Source: ChEMBL document CHEMBL1961873, “Compounds: GSK PKIS; Assays: Nanosyn kinase panel” (2012)
